Laboratory results as given in PubChem BioAssay.
Active and inactive are the calls of the source.

Experiments:
[1] = test system: Plasmodium falciparum Sir2 (PF13_0152, Sir2A); test: Plasmodium falciparum Sir2A binding compounds – biochemical, small-molecule microarray, 635 nm fluorescence, primary screen (AID 1098); conditions: fluorescence 635 nm, higher = more signal;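 also: score merges spot fluorescence intensity with its signal-to-noise ratio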
[2] = probe aDKK1 binding to arrayed compounds – biochemical, biotinylated probe, 635/667 nm fluorescence, primary screen (AID 1099); conditions: small-molecule microarray, higher = more signal;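 also: score merges 667nm spot fluorescence with signal to noise across triplicate slides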
[3] = probe aCHRDL2 binding to arrayed compounds – biochemical, biotinylated probe, 635/667 nm fluorescence, primary screen (AID 1100); conditions: small-molecule microarray, higher = more signal
[4] = change in splice reporter luminescence, either direction, cell-based, HEK293, spliceosome inhibition project, primary screen (AID 1101); conditions: HEK293 splicing luciferase reporter, 24 h, higher = more signal, called active from +8 up or from −8 down;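 also: HEK293 cells carrying a splicing-competent luciferase reporter gene; test concentration not given here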
[5] = target: Fibroblast growth factor 10 (Homo sapiens) (UniProt O15520); test: compounds binding fibroblast growth factor 10 – biochemical, small-molecule microarray, 635 nm fluorescence, primary screen (AID 1102); conditions: FGF10 binding, fluorescence 635 nm, higher = more signal
[6] = test system: glycogen synthase kinase-3 (GSK3A per assay name; protocol says GSK3B); test: compounds binding glycogen synthase kinase-3 – biochemical, small-molecule microarray, 635 nm fluorescence, GSK3A, primary screen (AID 1103); conditions: fluorescence 635 nm, higher = more signal; also: the record names both GSK3A and GSK3B
[7] = target: Epidermal growth factor receptor (Homo sapiens) (UniProt P00533); test: compounds binding epidermal growth factor receptor – biochemical, small-molecule microarray, 635 nm fluorescence, primary screen (AID 1104); conditions: EGFR binding, higher = more signal;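 also: score merges 667 nm emission intensity with spot signal to noise over triplicate slides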
[8] = target: Follistatin-related protein 3 (Homo sapiens) (UniProt O95633); test: compounds binding follistatin-related protein 3 – biochemical, small-molecule microarray, 635 nm fluorescence, primary screen (AID 1105); conditions: FSTL3 binding, higher = more signal;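 also: score merges emission near 667 nm and signal to noise per printed spot across three slides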
[9] = target: Dickkopf-related protein 1 (Homo sapiens) (UniProt O94907); test: small molecules binding DKK1 protein – biochemical, small-molecule microarray, 635 nm fluorescence scan, primary screen (AID 1106); conditions: higher = more signal;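 also: score merges emission near 667 nm with signal to noise over three replicate slides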
[10] = test system: Inhibin beta A chain (activin A); test: small molecules binding activin A – biochemical, small-molecule microarray, 635 nm fluorescence scan, primary screen (AID 1107); conditions: INHBA, higher = more signal;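 also: mouse activin A protein probed at 4.33 µg/mL on printed slides; score merges bound-protein fluorescence near 667 nm with spot signal-to-noise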
[11] = test system: Human papillomavirus type 1a protein E7 (residues 44-93); test: small molecules binding HPV E7 44-93 – biochemical, small-molecule microarray, residues 44-93, 635 nm fluorescence, primary screen (AID 1108); conditions: fluorescence 635 nm, higher = more signal;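 also: E7 fragment applied at 1 µg/mL in TBST for 1 h at 4 C; score combines spot fluorescence with its signal to noise ratio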
[12] = hepatitis C replication reporter changes, two-sided – Huh7 cells, luciferase reporter, HCV replication inhibitor project, primary screen (AID 1109); conditions: Huh7 HCV replicon luciferase reporter, 48 h; higher = more signal;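 also: huh7 hepatoma cells harbouring a luciferase neomycin HCV replicon reporter; luciferase luminescence as measure of HCV replicon replication; test concentration not given here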
[13] = target: Left-right determination factor 2 (Homo sapiens) (UniProt O00292); test: small molecules binding LEFTY2 protein – biochemical, small-molecule microarray, 635 nm fluorescence scan, primary screen (AID 1110); conditions: higher = more signal
[14] = target: Calmodulin-1 (Homo sapiens) (UniProt P0DP23); test: small molecules binding calmodulin-1 with EGTA – biochemical, small-molecule microarray, Cy5-labelled CALM1, profiling panel (AID 1111); conditions: Cy5-CALM1 binding fluorescence, higher = more signal;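 also: labelled calmodulin applied in Tris saline Tween buffer holding calcium plus EGTA and DTT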
[15] = target: Calmodulin-1 (Homo sapiens) (UniProt P0DP23); test: small molecules binding Ca-loaded calmodulin-1 – biochemical, small-molecule microarray, Cy5-labelled CALM1, plus calcium, artefact control for SMM control-protein annotation, profiling panel (AID 1112); conditions: Cy5-CALM1 binding fluorescence, higher = more signal;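 also: score merges spot fluorescence with signal to noise from triplicate slides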
[16] = probe aWnt5a binding to arrayed compounds – biochemical, biotinylated probe, 635/667 nm fluorescence, primary screen (AID 1113); conditions: small-molecule microarray, higher = more signal;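 also: score merges 667 nm fluorescence intensity with signal-to-noise per printed feature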
[17] = probe aShh binding to arrayed compounds – biochemical, biotinylated probe, 635/667 nm fluorescence, primary screen (AID 1114); conditions: small-molecule microarray, higher = more signal;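 also: probe is biotin-labelled aShh protein from a stem cell growth factor screen; measures binding of labelled protein to compounds printed on the slide; score merges feature fluorescence at 667 nm with signal-to-noise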
[18] = probe aNog binding to arrayed compounds – biochemical, biotinylated probe, 635/667 nm fluorescence, primary screen (AID 1115); conditions: small-molecule microarray, higher = more signal;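 also: probe is biotinylated aNog protein used at 0.15 µg/mL for 1 h at 4 C; z-score combines 667 nm fluorescence of each spot with its signal to noise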
[19] = target: Torsin-1A-interacting protein 1 (Homo sapiens) (UniProt Q5JTV8); test: compound microarray binding of lysate hLAP1 – cell lysate, small-molecule microarray, COS7 lysate, 635/667 nm fluorescence, primary screen (AID 1116); conditions: 635 nm fluorescence, higher = more signal
[20] = target: Alpha-bungarotoxin (Bungarus multicinctus) (UniProt P60615); test: compounds binding labelled alpha-BTX control protein – biochemical, small-molecule microarray, Alexa647 label, 635/667 nm fluorescence, artefact control for SMM control protein annotation, profiling panel (AID 1117); conditions: alpha-BTX-A647 binding fluorescence, higher = more signal
Sequence of Alpha-bungarotoxin (Bungarus multicinctus) (P60615 whole entry, looked up): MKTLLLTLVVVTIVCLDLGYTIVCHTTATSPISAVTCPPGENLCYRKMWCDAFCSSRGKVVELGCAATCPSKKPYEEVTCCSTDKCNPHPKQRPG

Sequence of Left-right determination factor 2 (Homo sapiens) (O00292 whole entry, looked up): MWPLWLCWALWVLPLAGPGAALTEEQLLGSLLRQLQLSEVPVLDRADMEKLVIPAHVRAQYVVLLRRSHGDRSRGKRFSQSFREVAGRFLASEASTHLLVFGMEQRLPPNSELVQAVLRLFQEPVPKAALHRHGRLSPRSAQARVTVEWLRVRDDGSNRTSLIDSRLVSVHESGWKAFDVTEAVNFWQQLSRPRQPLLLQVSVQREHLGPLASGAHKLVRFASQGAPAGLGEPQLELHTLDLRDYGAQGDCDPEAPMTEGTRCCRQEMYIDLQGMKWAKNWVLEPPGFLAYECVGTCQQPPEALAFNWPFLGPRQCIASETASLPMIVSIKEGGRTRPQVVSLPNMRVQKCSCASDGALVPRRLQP
Sequence of Dickkopf-related protein 1 (Homo sapiens) (O94907 whole entry, looked up): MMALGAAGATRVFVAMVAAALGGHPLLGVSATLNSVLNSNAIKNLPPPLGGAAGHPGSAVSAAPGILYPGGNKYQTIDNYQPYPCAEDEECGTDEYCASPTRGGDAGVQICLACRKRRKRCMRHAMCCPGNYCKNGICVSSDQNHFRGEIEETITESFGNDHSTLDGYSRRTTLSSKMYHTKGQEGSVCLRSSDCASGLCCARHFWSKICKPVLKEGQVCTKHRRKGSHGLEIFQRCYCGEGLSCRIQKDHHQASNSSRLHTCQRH
Sequence of Follistatin-related protein 3 (Homo sapiens) (O95633 whole entry, looked up): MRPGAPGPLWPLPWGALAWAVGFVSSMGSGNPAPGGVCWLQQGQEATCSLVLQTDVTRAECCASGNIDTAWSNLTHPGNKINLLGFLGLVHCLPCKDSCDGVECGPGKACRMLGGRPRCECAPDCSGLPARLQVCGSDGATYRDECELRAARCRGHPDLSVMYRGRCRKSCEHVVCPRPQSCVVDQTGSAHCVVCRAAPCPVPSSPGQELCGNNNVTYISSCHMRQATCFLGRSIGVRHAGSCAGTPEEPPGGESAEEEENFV
Sequence of Fibroblast growth factor 10 (Homo sapiens) (O15520 whole entry, looked up): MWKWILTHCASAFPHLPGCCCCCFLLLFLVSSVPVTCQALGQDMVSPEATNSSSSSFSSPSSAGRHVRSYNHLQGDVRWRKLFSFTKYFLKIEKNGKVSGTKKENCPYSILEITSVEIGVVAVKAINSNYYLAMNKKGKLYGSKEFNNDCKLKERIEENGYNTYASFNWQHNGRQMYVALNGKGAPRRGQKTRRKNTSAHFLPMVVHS
Sequence of Epidermal growth factor receptor (Homo sapiens) (P00533 whole entry, looked up): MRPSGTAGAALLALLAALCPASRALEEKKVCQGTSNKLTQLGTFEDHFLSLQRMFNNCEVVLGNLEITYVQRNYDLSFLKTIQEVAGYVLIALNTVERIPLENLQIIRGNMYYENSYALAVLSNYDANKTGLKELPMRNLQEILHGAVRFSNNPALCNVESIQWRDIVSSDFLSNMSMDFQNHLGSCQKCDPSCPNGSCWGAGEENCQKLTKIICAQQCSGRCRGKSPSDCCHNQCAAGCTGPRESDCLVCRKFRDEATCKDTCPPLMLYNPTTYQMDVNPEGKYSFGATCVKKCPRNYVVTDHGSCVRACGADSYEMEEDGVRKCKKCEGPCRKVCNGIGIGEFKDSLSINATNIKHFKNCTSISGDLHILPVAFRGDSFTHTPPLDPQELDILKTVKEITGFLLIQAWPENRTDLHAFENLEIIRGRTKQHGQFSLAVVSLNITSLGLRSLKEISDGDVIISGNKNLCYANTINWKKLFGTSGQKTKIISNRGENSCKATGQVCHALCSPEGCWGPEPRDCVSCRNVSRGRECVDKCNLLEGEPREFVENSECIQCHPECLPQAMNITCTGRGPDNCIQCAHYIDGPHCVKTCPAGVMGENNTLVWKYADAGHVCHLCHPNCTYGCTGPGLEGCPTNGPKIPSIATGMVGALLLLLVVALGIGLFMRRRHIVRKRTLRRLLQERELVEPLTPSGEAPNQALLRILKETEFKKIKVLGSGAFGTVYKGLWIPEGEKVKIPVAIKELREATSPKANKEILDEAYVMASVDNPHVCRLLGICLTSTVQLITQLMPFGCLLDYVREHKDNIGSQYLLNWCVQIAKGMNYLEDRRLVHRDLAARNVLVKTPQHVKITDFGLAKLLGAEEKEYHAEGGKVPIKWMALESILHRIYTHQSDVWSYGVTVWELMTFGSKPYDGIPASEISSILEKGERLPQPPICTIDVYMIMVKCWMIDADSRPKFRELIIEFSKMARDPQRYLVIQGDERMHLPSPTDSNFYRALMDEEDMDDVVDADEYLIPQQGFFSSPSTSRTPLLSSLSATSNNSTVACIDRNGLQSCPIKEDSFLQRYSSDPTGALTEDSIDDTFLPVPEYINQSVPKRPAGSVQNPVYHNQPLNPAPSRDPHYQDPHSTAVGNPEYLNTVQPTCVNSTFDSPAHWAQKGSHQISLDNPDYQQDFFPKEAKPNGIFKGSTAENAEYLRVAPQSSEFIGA
Sequence of Torsin-1A-interacting protein 1 (Homo sapiens) (Q5JTV8 whole entry, looked up): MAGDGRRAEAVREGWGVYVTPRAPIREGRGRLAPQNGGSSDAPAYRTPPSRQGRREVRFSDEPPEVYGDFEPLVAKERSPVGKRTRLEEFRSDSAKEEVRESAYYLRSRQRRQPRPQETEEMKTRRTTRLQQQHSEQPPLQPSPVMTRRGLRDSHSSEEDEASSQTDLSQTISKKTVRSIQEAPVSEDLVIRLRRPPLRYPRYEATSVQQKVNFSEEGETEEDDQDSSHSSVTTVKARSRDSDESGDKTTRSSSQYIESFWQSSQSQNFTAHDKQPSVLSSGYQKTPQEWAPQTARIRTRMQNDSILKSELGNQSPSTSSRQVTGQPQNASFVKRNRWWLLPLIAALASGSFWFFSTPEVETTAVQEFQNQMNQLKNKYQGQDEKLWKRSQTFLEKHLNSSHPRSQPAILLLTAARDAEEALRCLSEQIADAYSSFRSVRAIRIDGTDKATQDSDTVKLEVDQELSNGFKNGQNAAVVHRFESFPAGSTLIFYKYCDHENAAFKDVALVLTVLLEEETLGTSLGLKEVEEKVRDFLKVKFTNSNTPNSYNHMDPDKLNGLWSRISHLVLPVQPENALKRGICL

O=C1c2ccccc2[C@](Cc2ccccc2I)(C(=O)NCc2ccccc2)[C@H](c2ccc(CO)cc2)N1Cc1ccccc1C(F)(F)F
composite z-score [1]: 0.74 | composite z-score [2]: 0.606 | composite z-score [3]: 1.11 | z-score [4]: -0.984 (inactive) | composite z-score [5]: -0.881 | composite z-score [6]: -1.42 | composite z-score [7]: -1.39 | composite z-score [8]: -1.27 | composite z-score [9]: -2.07 | composite z-score [10]: 0.623 | composite z-score [11]: -0.32 | z-score [12]: 0.344 | composite z-score [13]: -1.38 | composite z-score [14]: -0.027 | composite z-score [15]: 0.988 | composite z-score [16]: -0.148 | composite z-score [17]: -0.0146 | composite z-score [18]: 1.06 | composite z-score [19]: -0.08 | composite z-score [20]: -0.442

C=CCN1C(=O)[C@@]2(O[C@@H](CCn3cc([C@H](O)c4ccccc4)nn3)[C@H]([Si](C)(C)c3ccc(OC)cc3)[C@H]2C)c2cc(N3CCOC3=O)ccc21
composite z-score [1]: -0.412 | composite z-score [2]: 0.16 | composite z-score [3]: 0.338 | z-score [4]: -2.62 (inactive) | composite z-score [5]: 0.0752 | composite z-score [6]: 0.472 | composite z-score [7]: 0.135 | composite z-score [8]: -0.0856 | composite z-score [9]: 0.216 | composite z-score [10]: 0.392 | composite z-score [11]: -0.0922 | z-score [12]: -3.71 | composite z-score [13]: -0.125 | composite z-score [14]: 0.0419 | composite z-score [15]: 0.462 | composite z-score [16]: -0.0754 | composite z-score [17]: -0.2 | composite z-score [18]: -0.0428 | composite z-score [19]: 0.559 | composite z-score [20]: -0.577

N#Cc1ccc(NN2C(C(O)c3ccc(I)cc3)C=CC3C(=O)N(c4ccccc4)C(=O)C32)cc1 (stereo not given)
composite z-score [1]: 1.13 | composite z-score [2]: 0.124 | composite z-score [3]: 1.03 | z-score [4]: 2.17 (inactive) | composite z-score [5]: 0.549 | composite z-score [6]: 0.656 | composite z-score [7]: 0.0977 | composite z-score [8]: 0.421 | composite z-score [9]: -0.337 | composite z-score [10]: 0.462 | composite z-score [11]: 1.48 | z-score [12]: 1.56 | composite z-score [13]: -0.417 | composite z-score [14]: 1.58 | composite z-score [15]: 0.526 | composite z-score [16]: 0.0803 | composite z-score [17]: -0.16 | composite z-score [18]: 1.56 | composite z-score [19]: 0.0108 | composite z-score [20]: 1.32

COc1cc(CO)cc(I)c1O[C@H]1C=C(C(=O)NCCO)C[C@@H](NCCc2c[nH]c3ccccc23)[C@@H]1O
composite z-score [1]: 1 | composite z-score [2]: 0.27 | composite z-score [3]: 0.375 | z-score [4]: -1.01 (inactive) | composite z-score [5]: 1.06 | composite z-score [6]: 0.433 | composite z-score [7]: 0.666 | composite z-score [8]: 1.05 | composite z-score [9]: 0.4 | composite z-score [10]: 1.22 | composite z-score [11]: -0.552 | z-score [12]: -2.76 | composite z-score [13]: 0.688 | composite z-score [14]: 0.228 | composite z-score [15]: -0.56 | composite z-score [16]: -0.0032 | composite z-score [17]: 0.116 | composite z-score [18]: 0.758 | composite z-score [19]: 0.762 | composite z-score [20]: 0.988

Cc1ccc(S[C@]2(C(=O)NCCCN(C)C)CC(=O)N(C3CCCCC3)[C@@H]2c2ccc(CO)cc2I)cc1
composite z-score [1]: -0.939 | composite z-score [2]: 0.956 | composite z-score [3]: 1.14 | z-score [4]: -1.31 (inactive) | composite z-score [5]: -0.582 | composite z-score [6]: 0.219 | composite z-score [7]: -1 | composite z-score [8]: -0.593 | composite z-score [9]: -0.256 | composite z-score [10]: 1.14 | composite z-score [11]: -1.32 | z-score [12]: -3.67 | composite z-score [13]: -0.848 | composite z-score [14]: -0.454 | composite z-score [15]: 0.49 | composite z-score [16]: -0.0455 | composite z-score [17]: 0.173 | composite z-score [18]: 0.134 | composite z-score [19]: 0.123 | composite z-score [20]: -0.693

COCCOC(=O)N1C(=O)[C@@]2(c3cc(C#CCC(C(=O)OC)C(=O)OC)ccc31)[C@H](c1ccccc1OCCO)N1[C@H](c3ccccc3)[C@H](c3ccccc3)OC(=O)[C@H]1[C@@H]2C(=O)N1CCCCCCC1
composite z-score [1]: 0.853 | composite z-score [2]: 1.97 | composite z-score [3]: 1.42 | z-score [4]: -0.247 (inactive) | composite z-score [5]: 0.834 | composite z-score [6]: 1.29 | composite z-score [7]: 0.852 | composite z-score [8]: 1.56 | composite z-score [9]: 1.4 | composite z-score [10]: 1.61 | composite z-score [11]: 1.39 | z-score [12]: -2.05 | composite z-score [13]: 1.24 | composite z-score [14]: 2.17 | composite z-score [15]: 1.49 | composite z-score [16]: 0.697 | composite z-score [17]: 0.626 | composite z-score [18]: 2.62 | composite z-score [19]: 1.31 | composite z-score [20]: 2
